The full data set covers some 8,800 targets. This sample favours those with a hit. About 0.5% of all pairs of compound and target were hits. A number with no mark means an inactive call.
Tests used:
Test in all cases: log2 fold change, soluble protein after heating vs DMSO (PISA); higher = thermal stabilisation; K562 lysate, 10 uM; active = over 0.2 and 3.5 SD of the protein, either way, in both replicates (recomputed)
lapatinib = compound: CS(=O)(=O)CCNCc1ccc(-c2ccc3ncnc(Nc4ccc(OCc5cccc(F)c5)c(Cl)c4)c3c2)o1 [lapatinib]
In short: (§1)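 Soluble protein was defined as the supernatant remaining after 21,000xg for 90 min, following pooling of heated aliquots and adjustment to 0.5% NP-40 at 4°C. Before that, crude K562 extract at 1 mg/mL protein in PBS pH 7.4 with 1 mM MgCl2 was treated with 10 μM compound for 30 min and heated for 3 min across 48°C-58°C. Quantification used TMTpro 16plex LC-MS/MS with channel sums equalised, and values are log-two fold changes in thermal stability relative to solvent controls from duplicates.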

pictilisib = compound: CS(=O)(=O)N1CCN(Cc2cc3nc(-c4cccc5[nH]ncc45)nc(N4CCOCC4)c3s2)CC1 [pictilisib]
In short: as §1

crizotinib = compound: C[C@@H](Oc1cc(-c2cnn(C3CCNCC3)c2)cnc1N)c1c(Cl)ccc(F)c1Cl [crizotinib]
In short: as §1

[1] = compound: C[C@H](C1=CC=C(C=C1)C(=O)NC2=C3C=CNC3=NC=C2)N
In short: as §1

gandotinib = compound: Cc1cc(Nc2cc(CN3CCOCC3)c3nc(C)c(Cc4ccc(Cl)cc4F)n3n2)n[nH]1 [gandotinib]
In short: as §1

tozasertib = compound: Cc1cc(Nc2cc(N3CCN(C)CC3)nc(Sc3ccc(NC(=O)C4CC4)cc3)n2)n[nH]1 [tozasertib]
In short: as §1

doramapimod = compound: Cc1ccc(-n2nc(C(C)(C)C)cc2NC(=O)Nc2ccc(OCCN3CCOCC3)c3ccccc23)cc1 [doramapimod]
In short: as §1

bafetinib = compound: Cc1ccc(NC(=O)c2ccc(CN3CC[C@H](N(C)C)C3)c(C(F)(F)F)c2)cc1Nc1nccc(-c2cncnc2)n1 [bafetinib]
In short: as §1

[2] = compound: Cc1cccc(CC(=O)N2CCc3c2ccc(-c2cn(C)c4ncnc(N)c24)c3F)n1
In short: as §1

duvelisib = compound: C[C@H](Nc1ncnc2nc[nH]c12)c1cc2cccc(Cl)c2c(=O)n1-c1ccccc1 [duvelisib]
In short: as §1

Sequence of UniProt Q8IVJ1 (Q8IVJ1 whole entry, looked up): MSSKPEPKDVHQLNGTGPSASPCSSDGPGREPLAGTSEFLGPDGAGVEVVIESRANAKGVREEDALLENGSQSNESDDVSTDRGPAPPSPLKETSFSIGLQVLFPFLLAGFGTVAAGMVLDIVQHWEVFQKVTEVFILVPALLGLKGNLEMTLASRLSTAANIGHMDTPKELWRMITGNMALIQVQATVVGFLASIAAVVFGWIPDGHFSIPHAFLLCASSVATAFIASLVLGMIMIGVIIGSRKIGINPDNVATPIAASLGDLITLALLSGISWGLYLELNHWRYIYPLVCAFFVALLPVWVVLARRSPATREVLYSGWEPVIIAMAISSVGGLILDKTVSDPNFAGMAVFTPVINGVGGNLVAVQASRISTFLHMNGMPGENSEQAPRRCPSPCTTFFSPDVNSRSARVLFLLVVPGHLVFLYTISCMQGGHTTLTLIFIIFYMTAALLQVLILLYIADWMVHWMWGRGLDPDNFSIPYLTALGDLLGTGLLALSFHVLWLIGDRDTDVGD
Sequence of UniProt Q5T011 (Q5T011 whole entry, looked up): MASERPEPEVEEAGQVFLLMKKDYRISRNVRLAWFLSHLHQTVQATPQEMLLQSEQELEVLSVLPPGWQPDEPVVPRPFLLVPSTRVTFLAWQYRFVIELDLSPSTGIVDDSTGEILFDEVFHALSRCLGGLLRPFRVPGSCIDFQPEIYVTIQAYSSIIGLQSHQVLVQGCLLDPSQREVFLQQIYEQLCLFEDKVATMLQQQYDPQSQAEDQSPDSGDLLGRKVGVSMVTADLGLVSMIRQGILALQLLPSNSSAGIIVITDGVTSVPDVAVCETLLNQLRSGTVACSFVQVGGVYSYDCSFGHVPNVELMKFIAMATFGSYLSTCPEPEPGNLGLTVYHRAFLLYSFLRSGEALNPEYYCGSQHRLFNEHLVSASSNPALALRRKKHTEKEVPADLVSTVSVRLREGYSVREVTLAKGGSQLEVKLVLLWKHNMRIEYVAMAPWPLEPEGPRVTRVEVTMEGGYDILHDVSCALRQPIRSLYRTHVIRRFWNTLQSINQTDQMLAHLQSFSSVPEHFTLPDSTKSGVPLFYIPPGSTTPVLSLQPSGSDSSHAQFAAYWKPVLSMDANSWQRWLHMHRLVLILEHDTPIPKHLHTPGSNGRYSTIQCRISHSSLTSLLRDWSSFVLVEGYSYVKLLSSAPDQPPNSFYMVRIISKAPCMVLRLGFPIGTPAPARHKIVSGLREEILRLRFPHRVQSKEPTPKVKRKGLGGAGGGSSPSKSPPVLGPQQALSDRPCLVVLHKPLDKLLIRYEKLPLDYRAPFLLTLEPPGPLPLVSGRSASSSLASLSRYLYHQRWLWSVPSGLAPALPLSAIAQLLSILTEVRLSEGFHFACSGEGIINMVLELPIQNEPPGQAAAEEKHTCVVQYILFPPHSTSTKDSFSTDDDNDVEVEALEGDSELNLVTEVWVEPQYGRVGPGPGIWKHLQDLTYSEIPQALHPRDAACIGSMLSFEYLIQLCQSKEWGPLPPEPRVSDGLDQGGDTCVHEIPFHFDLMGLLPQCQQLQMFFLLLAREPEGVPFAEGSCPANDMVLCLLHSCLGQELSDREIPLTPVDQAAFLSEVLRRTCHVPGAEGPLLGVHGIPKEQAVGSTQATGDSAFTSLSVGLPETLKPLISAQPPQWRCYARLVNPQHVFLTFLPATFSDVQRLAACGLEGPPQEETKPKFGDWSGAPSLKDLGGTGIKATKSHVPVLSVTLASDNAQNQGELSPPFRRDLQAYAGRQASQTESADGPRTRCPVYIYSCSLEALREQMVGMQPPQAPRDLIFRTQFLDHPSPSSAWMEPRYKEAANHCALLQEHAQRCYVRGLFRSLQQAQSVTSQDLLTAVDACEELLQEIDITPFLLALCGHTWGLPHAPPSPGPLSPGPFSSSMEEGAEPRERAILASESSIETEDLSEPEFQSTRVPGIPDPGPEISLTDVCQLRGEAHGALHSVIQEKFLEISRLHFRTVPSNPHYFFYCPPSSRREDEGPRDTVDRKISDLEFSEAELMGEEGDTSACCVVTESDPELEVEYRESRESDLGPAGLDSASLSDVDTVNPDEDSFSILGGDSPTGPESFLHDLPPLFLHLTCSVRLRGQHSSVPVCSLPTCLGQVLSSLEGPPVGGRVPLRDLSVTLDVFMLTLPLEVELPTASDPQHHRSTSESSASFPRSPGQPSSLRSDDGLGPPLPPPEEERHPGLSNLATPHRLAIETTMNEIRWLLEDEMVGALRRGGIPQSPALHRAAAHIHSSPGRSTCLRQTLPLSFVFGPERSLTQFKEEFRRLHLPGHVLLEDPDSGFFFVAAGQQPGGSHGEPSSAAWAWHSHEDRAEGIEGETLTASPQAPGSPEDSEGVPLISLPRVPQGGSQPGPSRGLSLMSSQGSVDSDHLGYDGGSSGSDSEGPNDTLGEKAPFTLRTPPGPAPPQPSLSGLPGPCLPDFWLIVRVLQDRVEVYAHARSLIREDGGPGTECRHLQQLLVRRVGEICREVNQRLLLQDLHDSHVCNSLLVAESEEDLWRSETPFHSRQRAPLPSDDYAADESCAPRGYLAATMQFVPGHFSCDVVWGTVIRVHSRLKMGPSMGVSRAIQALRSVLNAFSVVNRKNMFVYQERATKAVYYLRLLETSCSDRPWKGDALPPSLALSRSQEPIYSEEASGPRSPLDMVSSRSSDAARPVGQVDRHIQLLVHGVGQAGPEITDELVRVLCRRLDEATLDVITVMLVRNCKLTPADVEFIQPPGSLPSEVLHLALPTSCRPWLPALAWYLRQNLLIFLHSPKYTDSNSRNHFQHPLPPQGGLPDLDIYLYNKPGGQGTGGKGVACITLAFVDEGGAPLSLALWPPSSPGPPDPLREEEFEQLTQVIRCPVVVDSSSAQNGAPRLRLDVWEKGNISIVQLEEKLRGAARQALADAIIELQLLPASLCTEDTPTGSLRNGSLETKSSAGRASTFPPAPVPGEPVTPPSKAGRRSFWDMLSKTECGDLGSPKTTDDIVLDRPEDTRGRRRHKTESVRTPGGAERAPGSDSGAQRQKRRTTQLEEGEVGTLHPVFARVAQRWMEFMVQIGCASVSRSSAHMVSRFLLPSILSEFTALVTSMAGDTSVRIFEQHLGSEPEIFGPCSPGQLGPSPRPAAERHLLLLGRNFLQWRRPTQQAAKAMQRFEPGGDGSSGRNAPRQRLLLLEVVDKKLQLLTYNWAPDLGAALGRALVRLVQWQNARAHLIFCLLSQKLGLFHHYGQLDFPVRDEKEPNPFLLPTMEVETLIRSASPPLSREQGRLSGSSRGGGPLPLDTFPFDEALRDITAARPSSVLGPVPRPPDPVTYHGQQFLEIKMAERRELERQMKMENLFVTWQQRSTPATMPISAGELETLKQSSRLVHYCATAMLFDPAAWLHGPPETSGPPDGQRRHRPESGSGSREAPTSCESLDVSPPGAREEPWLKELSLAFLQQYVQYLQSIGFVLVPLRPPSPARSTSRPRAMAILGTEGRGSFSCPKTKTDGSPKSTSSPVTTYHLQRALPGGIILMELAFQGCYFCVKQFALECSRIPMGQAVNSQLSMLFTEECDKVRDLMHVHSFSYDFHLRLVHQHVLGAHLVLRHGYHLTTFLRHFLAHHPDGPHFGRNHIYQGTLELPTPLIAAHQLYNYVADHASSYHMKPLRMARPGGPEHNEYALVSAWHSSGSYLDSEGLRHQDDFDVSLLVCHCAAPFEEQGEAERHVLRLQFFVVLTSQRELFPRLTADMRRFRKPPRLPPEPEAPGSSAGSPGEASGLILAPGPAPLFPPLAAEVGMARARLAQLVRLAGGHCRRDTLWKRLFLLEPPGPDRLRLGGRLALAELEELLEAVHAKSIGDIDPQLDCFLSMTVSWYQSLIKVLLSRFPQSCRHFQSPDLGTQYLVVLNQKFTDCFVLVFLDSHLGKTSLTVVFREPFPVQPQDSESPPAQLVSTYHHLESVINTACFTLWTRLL
Sequence of UniProt B2RUZ4 (B2RUZ4 whole entry, looked up): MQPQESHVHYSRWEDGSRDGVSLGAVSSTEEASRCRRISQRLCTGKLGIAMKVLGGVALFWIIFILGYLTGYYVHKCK
Sequence of UniProt O95793 (O95793 whole entry, looked up): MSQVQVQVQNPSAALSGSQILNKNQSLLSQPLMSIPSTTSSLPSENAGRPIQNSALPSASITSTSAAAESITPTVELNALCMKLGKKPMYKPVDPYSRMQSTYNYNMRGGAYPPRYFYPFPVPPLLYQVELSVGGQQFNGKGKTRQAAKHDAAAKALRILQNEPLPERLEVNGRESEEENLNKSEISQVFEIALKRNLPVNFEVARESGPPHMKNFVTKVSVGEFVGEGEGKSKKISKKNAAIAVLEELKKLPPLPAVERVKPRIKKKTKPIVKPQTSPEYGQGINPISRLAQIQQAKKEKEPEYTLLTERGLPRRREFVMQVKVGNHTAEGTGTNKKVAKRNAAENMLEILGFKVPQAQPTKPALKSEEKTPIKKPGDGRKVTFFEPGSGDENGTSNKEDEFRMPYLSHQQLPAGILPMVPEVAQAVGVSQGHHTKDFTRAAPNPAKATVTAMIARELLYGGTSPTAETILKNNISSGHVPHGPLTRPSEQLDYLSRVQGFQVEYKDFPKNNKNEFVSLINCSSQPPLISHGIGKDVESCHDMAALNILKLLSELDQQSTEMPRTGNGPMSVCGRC
Sequence of UniProt Q9H7B4 (Q9H7B4 whole entry, looked up): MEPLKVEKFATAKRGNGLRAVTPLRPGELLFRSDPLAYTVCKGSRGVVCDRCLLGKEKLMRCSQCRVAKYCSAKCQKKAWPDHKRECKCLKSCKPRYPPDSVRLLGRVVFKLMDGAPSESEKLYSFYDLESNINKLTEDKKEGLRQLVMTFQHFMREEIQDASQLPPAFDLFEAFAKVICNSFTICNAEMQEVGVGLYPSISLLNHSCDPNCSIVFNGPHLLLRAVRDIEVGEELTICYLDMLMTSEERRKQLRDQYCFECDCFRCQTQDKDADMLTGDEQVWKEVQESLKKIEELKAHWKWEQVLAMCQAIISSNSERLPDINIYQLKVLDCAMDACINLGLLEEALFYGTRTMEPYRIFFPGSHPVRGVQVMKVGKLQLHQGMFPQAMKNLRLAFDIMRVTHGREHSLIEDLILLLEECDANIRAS

Target	log2 fold change (lapatinib)	log2 fold change (pictilisib)	log2 fold change (crizotinib)	log2 fold change [1]	log2 fold change (gandotinib)	log2 fold change (tozasertib)	log2 fold change (doramapimod)	log2 fold change (bafetinib)	log2 fold change [2]	log2 fold change (duvelisib)
SLC30A6 isoform 2 (UniProt Q6NXT4)	0.115	-0.027	0.009	-0.095	0.048	0.114	-0.058	0.034	0.116	
SNRNP40 (UniProt Q96DI7)	-0.014	0.063	-0.042	-0.075	0.167	0.015	0.121	0.011	0.089	-0.006
SMIM1 (UniProt B2RUZ4)	0.098	-0.028	-0.106	0.121	0.106	-0.019	0.034	-0.021	0.011	
TAF6L (UniProt Q9Y6J9)	-0.044	-0.091	0.035	0.037	-0.042	0.017	-0.019	-0.009	0.028	0.024
SNAP23 (UniProt O00161)	0.005	-0.035	0.067	0.034	0.007	0.005	0.002	0.059	-0.05	-0.004
SH3BP5L (UniProt Q7L8J4)	0.006	-0.004	-0.01	-0.05	0.031	0.098	-0.044	0.001	0.015	0.001
STK11IP (UniProt Q8N1F8)	0.022	0.012	-0.022	0.004	-0.019	-0.014	0.037	-0.008	0.036	-0.052
SRPK1 (UniProt Q96SB4)	-0.006	0.008	-0.089	0.1	0.17	-0.016	0.233	-0.028	-0.054	0.025
SLC38A1 (UniProt Q9H2H9)	-0.008	-0.01	-0.064	-0.218	0.096	0.026	-0.009	0.003	0.095	0.048
SHB (UniProt Q15464)	-0.07		-0.044	-0.305	0.186		0.028		-0.129	-0.034
SPAG1 (UniProt Q07617)	-0.058	0.17	0				-0.025	-0.265		
STK17B (UniProt O94768)			-0.255				-0.117			0
SLCO4A1 (UniProt Q96BD0)		-0.687 (active)		0.016	0.062			-0.334	0.012	
SLC35A3 isoform 2 (UniProt Q9Y2D2)	-0.097		-0.267	-1.02 (active)	0.215	0.032	0.095		0.332	
SMC1B isoform 3 (UniProt Q8NDV3)	0	-0.037	-0.019			0.26	-0.036	-0.093		0.015
SRC isoform 2 (UniProt P12931)	-0.001	-0.078		0.151	0.061	0.098		-0.153	-0.015	0.001
SNRPD2 (UniProt K7EJB5)	0.005		-0.202			0.051	0.105			0.014
SHC1 (UniProt P29353)				0.029	-0.033				0.009	
STK38L (UniProt Q9Y2H1)			-0.059			-0.009	-0.025			-0.007
SKP2 (UniProt Q13309)	-0.275		-0.159	-0.098	-0.075	-0.096	-0.024		0.104	-0.024
STAR (UniProt P49675)			-0.123	0.117	0.156	0.063	0.019		0.142	0.017

Target	log2 fold change (lapatinib)	log2 fold change (pictilisib)	log2 fold change (crizotinib)	log2 fold change [1]	log2 fold change (gandotinib)	log2 fold change (tozasertib)	log2 fold change (doramapimod)	log2 fold change (bafetinib)	log2 fold change [2]	log2 fold change (duvelisib)
SMPD2 (UniProt O60906)	0.015			0.106	-0.051	-0.031			0.03	0.107
STMN3 (UniProt Q9NZ72)	-0.017	-0.08	0.009			-0.023	-0.003	0.041		-0.023
SLC40A1 (UniProt Q9NP59)	-0.019		0.111	-0.164	0.054	-0.035	-0.056		0.018	0.099
STK26 isoform 3 (UniProt Q9P289)			0.095			-0.001	-0.416			0.008
STK17A (UniProt Q9UEE5)				0.315	-0.001				-0.197	
TAF11 (UniProt Q15544)	0.003		-0.085	-0.036	0.026	0.102	0.023		0	-0.06
STAU1 isoform 3 (UniProt O95793)		0.048	0.049	-0.298	0.112		0.269	-0.086	0.078	
SLC25A36 (UniProt Q96CQ1)	-0.019		0.022	0.029	0.024	-0.09	-0.011		-0.006	-0.122
SNAPC2 (UniProt Q13487)		0.08	-0.007	0.024	0.01		0.03	-0.537	-0.033	-0.129
SLU7 (UniProt O95391)		0.006	0.054	-0.187	0.255	0.028	-0.099	-0.267	0.367 (active)	0.06
SLC12A6 isoform 2 (UniProt Q9UHW9)	-0.019		-0.051			0.068	0.054			-0.023
SSX5 isoform 2 (UniProt O60225)	0.042	0.082		-0.476	0.092	0.085		-0.04	0.183	
SNAP23 isoform 2 (UniProt O00161)	0.075			0.188	-0.054	-0.185			-0.163	
SIN3B (UniProt O75182)			-0.057	-0.318	0.116	-0.095	0.584		-0.611	
SZT2 (UniProt Q5T011)	0.275	0.189		-0.108	-0.17	-0.097		-0.214	0.22	-0.081
SMYD3 (UniProt Q9H7B4)	0.017	-0.018	-0.146			0.023	0.053	-0.062		0.062
SMC4 (UniProt C9JJ64)		0.006						-0.251		
SYK (UniProt P43405)	-0.086	0.017		-0.479 (active)	0.272	0.002	0.021	-0.236	0.261	0.004
TARDBP (UniProt K7EN94)						0.257				
SMARCA4 isoform 4 (UniProt P51532)	-0.072		0	0.024	-0.007	0.136	-0.048		-0.012	-0.068
SLC41A1 (UniProt Q8IVJ1)	-0.059		0.141	-0.09	0.136	-0.016	0.01		0.113	

Reference: the supplement of paper PMC10849652
